An excerpt weighted towards active compounds, which were near 2.6% of everything screened.
A549 tox-1 = counter-screen for Nrf2 inhibitors: cytotoxicity in A549 cells; Potency, µM (titrated, usually from 46 µM), for the others: at the highest dose activity change, negative = cytotoxicity, most hits filed as inhibitors; A549 ARE-Fluc cells, CellTiter-Fluor viability, 18-24 h; 390,000 tested, 0.16% active; AID 504648; also: potency is read from the fitted curve at half-maximal effect; % is scaled to controls: 0 for no effect and ±100 for the full control effect
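A549 ARE-Fluc cells in 5% FBS OPTI-MEM, 5000 cells/well, rested 2 h then exposed to compounds in concentration-response for 18-24 h at 37 °C. Viability by CellTiter-Fluor fluorescence (Ex 405/Em 525) after 30 min; luciferase luminescence (BugLite, 15 min, RT) read afterwards.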
Nrf2 activator = activates Nrf2 signaling | AREc32 ARE-luciferase reporter (MCF7-derived line), luminescence, 24 h | Potency, µM (top dose mostly 46.1 µM), inactives show top-dose activation, hits mostly activators | 410,000 tested, 0.31% active; also: potency is read from the fitted curve at half-maximal effect; % of control where 0% means no effect; nearly all actives have a fitted effect of over 65% in size
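ARE-driven firefly luciferase activity in AREc32 cells measured after a 24 hr compound exposure at 37 deg C, using Steady-Glo reagent and a 30 min room-temperature hold.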
Nrf2 inh = blocks Nrf2 signaling. A549 ARE-Fluc reporter, luciferase luminescence, 18-24 h. Potency, µM (series often up to 46 µM), without a hit: at the top dose activity change, negative = inhibition, most hits filed as inhibitors. 360,000 tested, 2.1% active. AID 504444; also: potency is read from the fitted curve at half-maximal effect; % is scaled to controls: 0 for no effect and ±100 for the full control effect; nearly all actives have a fitted effect of over 60% in size
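A549 ARE_Fluc cells, 5000/well, 5% FBS OPTI-MEM; compounds in dose-response, 18-24 h at 37 °C/5% CO2; CellTiter-Fluor viability read (Ex 405/Em 525), then BugLite luciferase luminescence = Nrf2 activity.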
CCT chaperon mod = cytosolic chaperonin activity modulation; purified chaperonin ATPase assay, HTRF ADP detection, 30 min; activity change, % (test concentration not listed), hits read low; 360,000 tested, 0.3% active; AID 651819; in the data active = activity change below about -30%; also: % is scaled to controls: 0 for no effect and ±100 for the full control effect
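TRiC (40 or 20 nM final, by batch activity) in 30 mM Tris pH 7.4, 100 mM KCl, 5 mM MgCl2, 1 mM DTT was treated with compound at 76 uM single dose, then 10 uM ATP, 30 min at 37 °C. ADP was read by HTRF Transcreener.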
TCR activator = T cell receptor activation; primary human leukocytes, anti-CD3, IL-2 HTRF, 48 h; Potency, µM (top dose mostly 9.22 µM), without a hit: at the highest dose activation of IL-2 secretion, most hits filed as activators; 330,000 tested, under 10 active; also: % of control where 0% means no effect
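Primary human leukocytes receive a-CD3 beads and test compound and are incubated 48 hr. Secreted IL-2 is then assayed by HTRF, measuring 665nm acceptor emission after 320nm excitation of the europium donor.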
A-T KAP1 phos = potential ataxia-telangiectasia treatments restoring KAP-1 phosphorylation; F2112 A-T fibroblasts, KAP-1 phosphorylation AlphaLISA; neocarzinostatin DNA damage 30 min before lysis; Potency, µM (highest dose often 57.5 µM), for the others: top-dose activation, hits mostly activators; 320,000 tested, 0.19% active; AID 485349; also: potency is read from the fitted curve at half-maximal effect; % of control where 0% means no effect; nearly all actives have a fitted effect of over 45% in size
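ATM-like activity read as KAP-1 phosphorylation via AlphaLISA donor/acceptor antibody pairs after lysis and 6 hr at 25C. Cells were ATM-null patient fibroblasts (F2112, hTERT), dosed 60 min, then exposed to the DSB inducer NCS for 30 min.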
FLuc enzyme inh = firefly luciferase inhibition, Nrf2 hit validation. purified firefly luciferase, luminescence inhibition. Potency, µM (top dose mostly 57.5 µM), inactives show at the top dose activity change, negative = inhibition, hits mostly inhibitors. 1,400 tested, 4% active. shares compounds with Nrf2 inh; also: potency is read from the fitted curve at half-maximal effect; % is scaled to controls: 0 for no effect and ±100 for the full control effect; nearly all actives have a fitted effect of over 65% in size
Target sequence (P08659 whole entry, looked up): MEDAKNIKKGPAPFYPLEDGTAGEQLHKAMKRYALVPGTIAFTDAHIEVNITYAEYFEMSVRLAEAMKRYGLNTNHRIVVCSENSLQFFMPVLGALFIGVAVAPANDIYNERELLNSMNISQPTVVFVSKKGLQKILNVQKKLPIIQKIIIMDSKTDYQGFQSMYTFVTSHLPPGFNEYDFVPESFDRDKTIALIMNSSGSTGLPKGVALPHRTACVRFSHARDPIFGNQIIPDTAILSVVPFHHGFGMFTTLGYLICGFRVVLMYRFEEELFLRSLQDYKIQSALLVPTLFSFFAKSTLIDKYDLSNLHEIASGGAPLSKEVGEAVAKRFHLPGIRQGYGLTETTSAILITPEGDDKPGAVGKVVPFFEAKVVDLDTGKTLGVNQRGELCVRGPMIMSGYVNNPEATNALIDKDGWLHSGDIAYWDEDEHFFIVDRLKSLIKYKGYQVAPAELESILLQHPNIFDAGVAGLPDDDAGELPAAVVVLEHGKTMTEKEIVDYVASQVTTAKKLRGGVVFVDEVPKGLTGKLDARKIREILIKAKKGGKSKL
A549 tox-2 = A549 cytotoxicity, Nrf2 inhibitor counterscreen; A549 ARE-Fluc cells, cytotoxicity counterscreen; 1,400 tested, 2% active; Potency, µM (series often up to 46.1 µM), for the others: top-dose activity change, negative = cytotoxicity, usual class: inhibitors; shares compounds with Nrf2 inh;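 also: potency is read from the fitted curve at half-maximal effect; cells exposed to compounds for 18 to 24 hours; % is scaled to controls: 0 for no effect and ±100 for the full control effect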
ARE-Fluc inh = Nrf2 inhibition confirmed, A549 ARE-luciferase. shares compounds with Nrf2 inh. A549 ARE-firefly luciferase reporter, luminescence. Potency, µM (titrated, usually from 46.1 µM), inactives show top-dose activity change, negative = inhibition, hits mostly inhibitors. 1,400 tested, 74% active. AID 720524; also: potency is read from the fitted curve at half-maximal effect; % is scaled to controls: 0 for no effect and ±100 for the full control effect; nearly all actives have a fitted effect of over 65% in size
* hit, by the source's call; ? = inconclusive; / = no result shown; [ ] = dose if it differs, or a comment. Unless noted, calls follow the shape of the dose curve; as a rule, active = well fitted curve in the direction sought with a large enough effect; inconclusive = small, poorly fitted or top-dose-only effect, or another doubt; inactive = no such curve, though single readings can be large; an effect the other way counts as inactive or inconclusive.

SMILES	A549 tox-1	Nrf2 activator	Nrf2 inh	CCT chaperon mod	TCR activator	A-T KAP1 phos	FLuc enzyme inh	A549 tox-2	ARE-Fluc inh
Cc1cccc(C(=O)N(Cc2ccccc2F)C2CCS(=O)(=O)C2)c1 (stereo not given)	5%	-1%	6%	/	/	/	/	/	/
CCN(c1ccccc1)S(=O)(=O)c1ccc(Cl)c(C(=O)Nc2ccncc2)c1	/	5%	/	1	/	/	/	/	/
CC[C@]12c3[nH]c4ccc(Cl)cc4c3CCN1C(=O)[C@@H](CC(=O)NC/C=C(\C)CCC=C(C)C)C[C@@H]2C(=O)N1CCN(C(=O)c2ccco2)CC1	?	-1%	6.5µM*	-2	-9%[46.1 µM]	5%	3%	?	16µM*
CC1CN(c2ccc(Cl)nn2)CC(C)O1 (stereo not given)	-5%	0%	-3%	-2	-2%	5%	/	/	/
Cc1cc(C)cc(-n2c(C)nc3cc(C(=O)NCc4ccc(F)cc4)ccc32)c1	7%	3%	/	/	/	/	/	/	/
O=[N+]([O-])c1ccc(O)c(-c2nc(-c3ccccc3)c(-c3cccs3)[nH]2)c1	/	1%	3.7µM*	-4	3%	2%	-16%	?	21µM*
COc1ccc(-n2c3c(c(=O)[nH]c2=O)C(C(F)(F)F)(C(F)(F)F)N=C(CC(C)C)N3)cc1	1%	3%	?	-1	1%	1%	/	/	/
COc1cc(C=NO)nc(-c2ccccn2)c1	-23%	0%	1.2µM*	-2	0%	/	-12%	-6%	2.6µM*
Cc1ccc(NS(=O)(=O)c2ccc3c(c2)CC(=O)N3C)cc1C	4%	/	?	/	/	/	/	/	/
N#Cc1c(NC(=O)CSc2ncn[nH]2)sc2c1CCCCC2	-9%	-1%	0.37µM*	-5	/	-3%	9.5µM*	0%	1.6µM*
Cc1cccc(NS(=O)(=O)c2ccc3c(c2)CC(C)N3C(=O)C2CCC2)c1C (stereo not given)	-4%	0%	?	/	/	/	/	/	/
O=C(CN1C(=O)CSc2ccc(S(=O)(=O)N3CCCC3)cc21)NCc1ccccc1Cl	-1%	0%	-23%	/	/	/	/	/	/
c1ccc2c(c1)ccc1ccccc12	4%	-1%	2%	-2	18%	2%	/	/	/
O=[N+]([O-])c1ccc(CN2CCN(c3ccc([N+](=O)[O-])cc3)CC2)cc1	-24%	2%	7.3µM*	-2	8%	-8%	-1%	-16%	/
O=C(COc1cccc2ccccc12)N1CCN(c2ccccc2)CC1	2%	1%	/	-1	-2%	/	/	/	/
Cc1oc2ccc(O)cc2c1C(=O)c1ccc([N+](=O)[O-])cc1	0%	7%	?	-1	1%[46.1 µM]	-2%	/	/	/
CCOC(=O)COc1ccc([N+](=O)[O-])cc1-c1ccnc2cc(-c3ccc(Cl)cc3)nn12	-7%	0%	5%	/	/	/	/	/	/
COc1ccc(CNc2nc3c(c(=O)n(Cc4ccc(Cl)cc4)c(=O)n3C)n2C)cc1	?	0%	9.2µM*	1	0%	-7%	0%	-19%	13µM*
Cc1cnc(NC(=O)C2CC(=O)N(c3cccc(Cl)c3)C2)s1 (stereo not given)	?	0%	2.1µM*	0	9%	0%	0%	?	/
Cc1cc(C)c(S(=O)(=O)NCc2ccncc2)c(C)c1	-17%	0%	?	0	4%	-5%	0.11µM*	-2%	0.21µM*
O=C(NC1CCCC1)c1cc(COc2ccc3ncccc3c2)on1	-9%	0%	6.5µM*	-1	3%	9%	-17%	4%	3.7µM*
Cc1oc(-c2ccccc2F)nc1CSCC(=O)N1CCN(c2ccccc2)CC1	-22%	0%	7.3µM*	/	/	/	2%	-8%	12µM*
CC(C)CCn1c(=O)c2sccc2n2c(CCCC(=O)N3CCC(N4CCCCC4)CC3)nnc12	-22%	0%	?	-3	-3%	-15%	/	/	/
Cc1nc(N2CCN(Cc3ccccc3)CC2)nc2c1C(=O)CC(c1ccco1)C2 (stereo not given)	-4%	-1%	?	0	-16%	6%	/	/	/
Cc1ccccc1[C@@H](NC(=O)OC(C)(C)C)C(=O)OC(C)(C)C	-1%	-1%	3%	1	-2%	16%	/	/	/
SMILES	A549 tox-1	Nrf2 activator	Nrf2 inh	CCT chaperon mod	TCR activator	A-T KAP1 phos	FLuc enzyme inh	A549 tox-2	ARE-Fluc inh
COc1cc(C)c(Br)cc1S(=O)(=O)NCc1ccncc1	-6%	0%	3.3µM*	-1	-23%	-1%	1%	5%	-32%
COc1ccc([C@H]2CC(=O)C=C(c3ccnc4ccc(Cl)cc34)C2)cc1	-21%	0%	7.3µM*	0	-3%	-1%	2%	-16%	8.2µM*
COc1ccc2c(CC(=O)NNC(=O)c3cccs3)coc2c1	2%	3%	?	-2	-1%	-2%	/	/	/
C[n+]1ccccc1N1CCN(c2ccccc2Cl)CC1	-3%	-1%	3.3µM*	0	5%[46.1 µM]	1%	3%	-12%	6.5µM*
CCc1ccc(-n2c(=O)c3sc4ccccc4c3n(CC(=O)N3CCCC3)c2=O)cc1	-15%	-1%	-8%	/	/	/	/	/	/
N#Cc1cc2c(nc1SCC(=O)Nc1sc3c(c1C#N)CCC3)CCCCC2	5%	0%	/	-3	/	6%	/	/	/
Cc1cc(C)c2nc(NNC(=O)c3ccc(S(=O)(=O)N4CCCC(C)C4)cc3)sc2c1 (stereo not given)	?	-1%	4.1µM*	-2	-2%	-1%	-1%	-19%	6.5µM*
COc1ccc(C(=O)Nc2ccc(Cl)c(S(=O)(=O)N3CCOCC3)c2)cc1	-14%	3%	9.2µM*	1	-2%[46.1 µM]	3%	21µM*	-12%	/
O=C(Nc1nc(-c2ccccn2)cs1)c1cc(Cl)ccc1[N+](=O)[O-]	?	?	4.1µM*	-1	6%	7%	15µM*	-27%	1.8µM*
